# PostGolgi ctrl: inhibits growth of the yeast control strain; efflux-deficient yeast background strain, growth absorbance A615, 16 h; inhibition, % at 10 µM; actives 5% (n = 98,000); AID 738
# Cav32 inh: human Cav3.2 channel inhibition, primary screen. Cav3.2-expressing cells, Fluo-4 calcium fluorescence FDSS; hits give low values. B-score at 10 µM. actives 4% (n = 100,000). AID 449739;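 active = single-dose well whose peak fluorescence ratio is a statistical outlier from its plate by either plate-standardised score or position-corrected B-score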
# Target sequence (O95180 whole entry, looked up): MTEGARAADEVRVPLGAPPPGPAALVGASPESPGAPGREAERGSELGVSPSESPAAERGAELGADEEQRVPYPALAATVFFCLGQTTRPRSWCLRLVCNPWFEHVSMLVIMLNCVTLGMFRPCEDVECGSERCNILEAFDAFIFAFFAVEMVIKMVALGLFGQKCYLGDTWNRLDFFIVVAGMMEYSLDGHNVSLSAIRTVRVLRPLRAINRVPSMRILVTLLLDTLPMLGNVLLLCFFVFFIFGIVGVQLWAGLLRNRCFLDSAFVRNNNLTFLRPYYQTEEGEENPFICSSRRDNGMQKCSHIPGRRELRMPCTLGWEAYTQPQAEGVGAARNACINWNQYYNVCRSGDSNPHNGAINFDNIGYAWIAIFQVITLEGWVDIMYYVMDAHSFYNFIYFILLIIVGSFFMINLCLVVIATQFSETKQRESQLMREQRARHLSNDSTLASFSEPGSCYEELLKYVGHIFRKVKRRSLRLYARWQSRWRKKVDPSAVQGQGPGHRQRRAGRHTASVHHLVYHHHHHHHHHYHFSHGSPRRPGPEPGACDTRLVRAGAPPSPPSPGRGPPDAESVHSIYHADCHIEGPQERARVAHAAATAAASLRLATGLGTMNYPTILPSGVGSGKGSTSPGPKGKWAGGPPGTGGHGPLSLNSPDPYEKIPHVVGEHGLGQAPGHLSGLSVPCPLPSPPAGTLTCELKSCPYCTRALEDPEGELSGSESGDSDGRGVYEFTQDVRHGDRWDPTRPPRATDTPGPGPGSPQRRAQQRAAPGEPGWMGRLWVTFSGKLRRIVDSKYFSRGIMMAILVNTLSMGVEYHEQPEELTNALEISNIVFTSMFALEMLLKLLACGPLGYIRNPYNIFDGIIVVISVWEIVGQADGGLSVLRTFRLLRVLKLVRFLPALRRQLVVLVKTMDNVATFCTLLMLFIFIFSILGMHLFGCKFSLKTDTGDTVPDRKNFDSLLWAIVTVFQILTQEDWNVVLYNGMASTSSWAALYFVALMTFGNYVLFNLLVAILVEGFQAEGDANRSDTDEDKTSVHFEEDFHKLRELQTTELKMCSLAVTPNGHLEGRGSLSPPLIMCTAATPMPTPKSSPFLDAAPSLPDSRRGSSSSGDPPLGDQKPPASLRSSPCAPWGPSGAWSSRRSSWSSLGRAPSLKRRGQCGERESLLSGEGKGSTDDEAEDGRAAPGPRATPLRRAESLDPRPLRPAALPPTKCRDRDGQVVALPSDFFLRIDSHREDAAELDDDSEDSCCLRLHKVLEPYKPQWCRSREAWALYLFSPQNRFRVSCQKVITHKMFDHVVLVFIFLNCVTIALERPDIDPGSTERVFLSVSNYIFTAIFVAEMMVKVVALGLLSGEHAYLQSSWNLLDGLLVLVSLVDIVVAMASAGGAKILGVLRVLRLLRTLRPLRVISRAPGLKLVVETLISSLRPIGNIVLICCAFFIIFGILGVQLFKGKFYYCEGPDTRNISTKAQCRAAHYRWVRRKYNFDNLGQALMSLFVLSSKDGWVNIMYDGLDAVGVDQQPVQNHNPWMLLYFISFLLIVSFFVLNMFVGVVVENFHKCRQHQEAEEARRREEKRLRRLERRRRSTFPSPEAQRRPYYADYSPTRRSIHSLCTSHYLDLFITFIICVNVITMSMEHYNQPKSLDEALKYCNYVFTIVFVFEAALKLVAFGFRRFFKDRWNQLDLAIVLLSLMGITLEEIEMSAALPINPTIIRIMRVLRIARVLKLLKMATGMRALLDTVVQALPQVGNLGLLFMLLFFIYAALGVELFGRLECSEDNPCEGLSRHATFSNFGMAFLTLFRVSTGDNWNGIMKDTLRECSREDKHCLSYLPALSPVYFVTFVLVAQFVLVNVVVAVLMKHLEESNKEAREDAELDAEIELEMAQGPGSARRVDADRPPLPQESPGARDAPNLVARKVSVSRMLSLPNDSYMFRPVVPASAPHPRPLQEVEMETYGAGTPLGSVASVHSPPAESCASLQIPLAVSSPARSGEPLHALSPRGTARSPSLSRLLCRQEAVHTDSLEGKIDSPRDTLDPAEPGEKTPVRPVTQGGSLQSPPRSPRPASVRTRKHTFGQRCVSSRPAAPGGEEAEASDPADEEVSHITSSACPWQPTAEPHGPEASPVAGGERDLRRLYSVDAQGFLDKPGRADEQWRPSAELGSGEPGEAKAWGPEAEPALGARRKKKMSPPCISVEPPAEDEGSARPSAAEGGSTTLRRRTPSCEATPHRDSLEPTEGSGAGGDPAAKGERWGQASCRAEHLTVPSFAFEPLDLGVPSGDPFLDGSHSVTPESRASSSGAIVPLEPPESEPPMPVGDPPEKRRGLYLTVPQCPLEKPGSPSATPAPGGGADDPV
# PLAP act: activates human placental alkaline phosphatase; purified PLAP enzyme, luminescent substrate read-out; hits give high values; P05187; activation fold at 20 µM; actives 1.2% (n = 96,000); in the data active = activation fold above about 2
# hDAT+cocaine: modulates human dopamine transporter uptake under cocaine | LLC-PK1 hDAT cells, [14C]-dopamine uptake with cocaine IC80; actives deviate in either direction | B-score at 10 µM | actives 1.3% (n = 110,000) | AID 449768 | Q01959;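 active = Z score or B-score, a plate-position-corrected score, falls beyond the plate's 99.7% confidence bounds, in either direction; inactive = both scores lie inside the 99.7% bounds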;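 note: scored against the spread of the other compound wells on the same plate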
# PostGolgi yeast: growth inhibition of a yeast mutant, post-Golgi transport screen. actives 0.9% (n = 98,000). inhibition, % at 10 µM. AID 739. post-Golgi transport phenotypic cell assay;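 note: yeast cells grown in 1536-well plates; yeast grown about 18 h at 30C before absorbance read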
# Active calls of the source: *; . = not tested or not shown. Rows were chosen to be rich in hits. Some 9.6% of all compounds tested hit in one or more screens of this group. Cut-off read from the data, not from the text of the source, unless noted: active = inhibition above about 30%; inactive = the rest.
SMILES,PostGolgi ctrl,Cav32 inh,PLAP act,hDAT+cocaine,PostGolgi yeast
O=C(Cn1ncn2c(cc3ccccc32)c1=O)NCc1ccco1,2,1.1,1.2,0.1,7
O=C(CN1CCc2ccccc2C1)Nc1ccccc1N1CCCCCC1,13,-3.3*,1.3,0.43,1
O=C(NCC(c1cccnc1)N1CCN(c2ccccc2)CC1)c1ccc2c(c1)OCO2 (stereo not given),8,1.1,1.6,-0.39,74*
Cc1ccc(C(=O)N(c2c(C)n(C)n(-c3ccccc3)c2=O)C(C)C)cc1,11,-0.25,0.9,0.37,-1
CC1(C)CC(=O)c2c(n(-c3cccc4ccccc34)ccc2=O)C1,6,-0.0026,0.9,0.91,-28
Cc1ccc(NC2c3ncccc3C(=O)N2C2CCCCC2)cc1C (stereo not given),12,0.77,1.5,0.69,-9
C/C(CCc1ccc2c(c1)OCO2)=N\N=C(/N)SC1CC(=O)N(c2ccc(Cl)cc2)C1=O (stereo not given),27,-4.1*,1.2,0.49,-10
COc1cccc(C2c3c(oc4cc(C)c(C)cc4c3=O)C(=O)N2CCCN(C)C)c1 (stereo not given),7,1.6,1.6,-0.28,-7
CCCCOCCCNc1ncnc2c1[nH]c1ccccc12,4,-4.7*,1.1,-0.29,3
COC(=O)c1c(C)oc2ccc(NS(=O)(=O)c3cccs3)cc12,25,-4.9*,1.1,0.023,9
CCCN(Cc1cc2ccc(C)cc2[nH]c1=O)C(=O)c1cccnc1,9,0.58,1,-0.52,7
CC1(C)CC(=O)c2c(-c3cccs3)n[nH]c2C1,10,0.47,1.2,-0.19,5
O=C(c1ccco1)N1c2ccccc2Sc2ccccc21,32*,-4.7*,.,-1.2,4
CCCCc1ccc(NC(=O)c2c(C)noc2C)cc1,9,-0.56,2*,1.6,2
O=C(NCc1ccc2c(c1)OCO2)c1ccc(-c2ccc(Cl)cc2)o1,70*,-2.7,0.9,2.4*,16
c1coc(Cn2c(SCc3nc4ccccc4[nH]3)nnc2-c2cccs2)c1,9,-0.17,2.1*,0.85,7
CCOC(=O)c1cnc2c(Cl)c(Cl)ccc2c1N1CCN(C)CC1,4,2.2,1.5,0.41,-5
CCOc1ccc2nc(NCCCNS(=O)(=O)c3ccccc3)c(C#N)cc2c1,24,-0.14,1.1,0.34,5
Nc1nc2sc3c(c2c(=O)s1)CCCC3,39*,-0.78,0.8,-0.24,-1
CCOC(=O)c1c(C=O)c(C)n(Cc2ccc(C)cc2)c1C,26,-6.1*,1.5,1.8,16
CCOC(=O)c1c(NC(=O)CCc2ccc(CC)o2)sc(C)c1C,15,-4.5*,1,-1.9,23
COC(=O)c1cc(OC)c(OC)cc1NC(=S)N1CCN(c2ccccc2)CC1,15,0.087,1.4,1.1,-6
CCOC(=O)C1=C(CS(=O)(=O)c2ccc(F)c(C)c2)NC(=O)NC1c1ccc(O)c(O)c1 (stereo not given),-3,0.084,1.8,-0.22,-1
COC(=O)c1ccccc1NC(=O)CSc1nc(NC(=O)c2ccccc2)c2c(C)c(C)oc2n1,15,-4.9*,1,0.26,0
COc1ccc(C(=O)NCCNC(=O)c2cc(OCC(F)(F)F)ccc2OCC(F)(F)F)cc1,0,0.014,0.9,-0.63,-3
SMILES,PostGolgi ctrl,Cav32 inh,PLAP act,hDAT+cocaine,PostGolgi yeast
O=C1C2CC=CCC2C(=O)N1c1n[nH]c(CCc2ccccc2)n1 (stereo not given),10,-1.3,1.2,0.004,34*
Cc1ccc2nc(SCC(=O)NCc3ccco3)[nH]c2c1,-8,.,1.1,.,19
CCOC(=O)C1=C2N(C)c3ccccc3N2CCC1=O,6,.,0.9,-0.013,-3
Cc1ccc(S(=O)(=O)N(C)CC(O)Cn2c3ccccc3c3ccccc32)cc1 (stereo not given),80*,-0.41,1.7,-0.0052,0
CCN(CC)S(=O)(=O)c1cccc(-c2nnc(SCC(=O)c3ccc(Cl)s3)n2C)c1,5,-1.7,1.5,-0.35,-2
O=C(O)c1ccc(S(=O)(=O)c2ccc3c(c2)C(=O)N(Cc2ccco2)C3=O)cc1,0,0.6,1.1,-0.39,0
Cc1ccccc1-n1c(=O)cc(N2CCN(C(=O)c3ccco3)CC2)[nH]c1=O,5,0.57,.,0.18,4
CCCC(CCC)C(=O)Nc1c[nH]c(=O)[nH]c1=O,20,0.22,0.8,-0.28,4
Cc1ccc(OCc2nnc(SCc3ccc(C#N)cc3)n2-c2ccc(C)cc2)cc1,39*,-2.7,1.3,-0.28,-2
CSc1nnnn1-c1ccc(C(=O)OCC(=O)N2CCOCC2)cc1,2,-0.0094,1.3,-0.5,1
COc1ccc(C(=O)N2CCN(c3ccc(C)cc3C)CC2)cc1OC,26,-0.94,1.5,1.5,-6
CCCCCOP(=O)(OCCCCC)C1(NS(=O)(=O)c2ccccc2)C=CC(=O)c2ccccc21 (stereo not given),18,-0.1,1.1,-0.11,0
COc1ccc2ccccc2c1/C=N/O,3,0.54,0.9,-0.12,0
Cc1ccc2c(CC(=O)N3CCN(S(=O)(=O)c4ccc5c(c4)OCCO5)CC3)coc2c1,24,-5.6*,1,0.34,9
CCOc1cc(/C=N/NC(=O)c2cc(C)[nH]n2)ccc1OC(=O)c1ccc([N+](=O)[O-])cc1,1,.,1.1,.,1
O=C(N1CCN(c2ccccn2)CC1)N1c2ccccc2Sc2ccccc21,85*,.,1,.,2
Cc1ccc(NC(=O)CSc2nccn2Cc2ccccc2)cc1C,5,-8*,0.8,0.71,-16
Cc1cc(/C=C(/C#N)c2nc3ccccc3[nH]2)c(C)n1-c1cccc([N+](=O)[O-])c1,10,-11*,1.5,0.54,34*
O=C(c1ccco1)N1CCN(C(=O)c2cc(-c3ccncc3)nc3ccc(Br)cc23)CC1,.,1.3,.,-2.7*,.
Cc1ccc(-n2nnnc2-c2cnc3cc4c(cc3c2C)OCO4)cc1,20,-0.61,1,0.015,-4
Cc1ccc2nc3sc(C(=O)N4CCCc5ccccc54)c(N)c3cc2c1,50*,.,1,-0.3,7
CCOC(=O)c1[nH]nc(-c2c(O)cc(C)cc2O)c1-c1csc(C)n1,12,0.17,2.1*,0.62,-1
COc1ccc(-c2noc(C3CCCN(S(=O)(=O)c4cccc(Cl)c4C)C3)n2)cc1OC (stereo not given),50*,-0.7,1.6,0.45,22
O=C(/C=C/c1cccs1)NC(=S)NNC(=O)Cc1cccs1,.,-4.2*,.,-1.8,.
CCOC(=O)Cc1nnc2c(Nc3ccc(C)cc3)nc3nonc3n12,-3,1.2,1.4,-0.28,14
SMILES,PostGolgi ctrl,Cav32 inh,PLAP act,hDAT+cocaine,PostGolgi yeast
Cc1nc2ccccc2c2oc(C(=O)NCC3COc4ccccc4O3)cc12 (stereo not given),42*,-5.3*,1.5,0.23,5
Cc1nn(C)cc1CN(C)C(=O)c1nn2c(c1Cl)NC(c1cccs1)CC2C(F)(F)F (stereo not given),8,0.6,1.6,3.5*,3
CCOC(=O)C(=CNc1ccccc1C)C(=O)OCC,6,-0.53,0.9,0.8,-6
CC1(C)C=Cc2cc(-c3coc4cc(O)cc(O)c4c3=O)cc(O)c2O1,.,0.82,.,1.1,.
O=c1c2ccccc2nc(-c2ccccc2)n1Cc1ccco1,5,-0.22,0.9,-0.00067,-1
COc1ccc(N2CCN(C(c3ccccc3)c3sc4nc(C)nn4c3O)CC2)cc1 (stereo not given),.,-0.87,.,0.79,.

# Screening data deposited in PubChem by several laboratories.
